This passage reports outcome results from PubChem BioAssay (EPA / NIEHS).

The target in assay [1] is Tyrosine-protein phosphatase non-receptor type 13 (Homo sapiens) (UniProt Q12923). Briefly: NVS_ENZ_hPTPN13: NovaScreen (NVS) Enzymatic Assay for human Protein Tyrosine Phosphatase Non-receptor Type 13 (PTPN13) (AID 2283205). Summed up: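 Cell-free assay of recombinant human PTPN13 with a fluorescent substrate, product separated by electrophoretic mobility shift and read 0.5 h after dosing. Primary screen at 25 uM in duplicate, then concentration-response up to 50 uM. Loss of signal fitted against DMSO.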
Chain of Tyrosine-protein phosphatase non-receptor type 13 (Homo sapiens) (Q12923 whole entry, looked up): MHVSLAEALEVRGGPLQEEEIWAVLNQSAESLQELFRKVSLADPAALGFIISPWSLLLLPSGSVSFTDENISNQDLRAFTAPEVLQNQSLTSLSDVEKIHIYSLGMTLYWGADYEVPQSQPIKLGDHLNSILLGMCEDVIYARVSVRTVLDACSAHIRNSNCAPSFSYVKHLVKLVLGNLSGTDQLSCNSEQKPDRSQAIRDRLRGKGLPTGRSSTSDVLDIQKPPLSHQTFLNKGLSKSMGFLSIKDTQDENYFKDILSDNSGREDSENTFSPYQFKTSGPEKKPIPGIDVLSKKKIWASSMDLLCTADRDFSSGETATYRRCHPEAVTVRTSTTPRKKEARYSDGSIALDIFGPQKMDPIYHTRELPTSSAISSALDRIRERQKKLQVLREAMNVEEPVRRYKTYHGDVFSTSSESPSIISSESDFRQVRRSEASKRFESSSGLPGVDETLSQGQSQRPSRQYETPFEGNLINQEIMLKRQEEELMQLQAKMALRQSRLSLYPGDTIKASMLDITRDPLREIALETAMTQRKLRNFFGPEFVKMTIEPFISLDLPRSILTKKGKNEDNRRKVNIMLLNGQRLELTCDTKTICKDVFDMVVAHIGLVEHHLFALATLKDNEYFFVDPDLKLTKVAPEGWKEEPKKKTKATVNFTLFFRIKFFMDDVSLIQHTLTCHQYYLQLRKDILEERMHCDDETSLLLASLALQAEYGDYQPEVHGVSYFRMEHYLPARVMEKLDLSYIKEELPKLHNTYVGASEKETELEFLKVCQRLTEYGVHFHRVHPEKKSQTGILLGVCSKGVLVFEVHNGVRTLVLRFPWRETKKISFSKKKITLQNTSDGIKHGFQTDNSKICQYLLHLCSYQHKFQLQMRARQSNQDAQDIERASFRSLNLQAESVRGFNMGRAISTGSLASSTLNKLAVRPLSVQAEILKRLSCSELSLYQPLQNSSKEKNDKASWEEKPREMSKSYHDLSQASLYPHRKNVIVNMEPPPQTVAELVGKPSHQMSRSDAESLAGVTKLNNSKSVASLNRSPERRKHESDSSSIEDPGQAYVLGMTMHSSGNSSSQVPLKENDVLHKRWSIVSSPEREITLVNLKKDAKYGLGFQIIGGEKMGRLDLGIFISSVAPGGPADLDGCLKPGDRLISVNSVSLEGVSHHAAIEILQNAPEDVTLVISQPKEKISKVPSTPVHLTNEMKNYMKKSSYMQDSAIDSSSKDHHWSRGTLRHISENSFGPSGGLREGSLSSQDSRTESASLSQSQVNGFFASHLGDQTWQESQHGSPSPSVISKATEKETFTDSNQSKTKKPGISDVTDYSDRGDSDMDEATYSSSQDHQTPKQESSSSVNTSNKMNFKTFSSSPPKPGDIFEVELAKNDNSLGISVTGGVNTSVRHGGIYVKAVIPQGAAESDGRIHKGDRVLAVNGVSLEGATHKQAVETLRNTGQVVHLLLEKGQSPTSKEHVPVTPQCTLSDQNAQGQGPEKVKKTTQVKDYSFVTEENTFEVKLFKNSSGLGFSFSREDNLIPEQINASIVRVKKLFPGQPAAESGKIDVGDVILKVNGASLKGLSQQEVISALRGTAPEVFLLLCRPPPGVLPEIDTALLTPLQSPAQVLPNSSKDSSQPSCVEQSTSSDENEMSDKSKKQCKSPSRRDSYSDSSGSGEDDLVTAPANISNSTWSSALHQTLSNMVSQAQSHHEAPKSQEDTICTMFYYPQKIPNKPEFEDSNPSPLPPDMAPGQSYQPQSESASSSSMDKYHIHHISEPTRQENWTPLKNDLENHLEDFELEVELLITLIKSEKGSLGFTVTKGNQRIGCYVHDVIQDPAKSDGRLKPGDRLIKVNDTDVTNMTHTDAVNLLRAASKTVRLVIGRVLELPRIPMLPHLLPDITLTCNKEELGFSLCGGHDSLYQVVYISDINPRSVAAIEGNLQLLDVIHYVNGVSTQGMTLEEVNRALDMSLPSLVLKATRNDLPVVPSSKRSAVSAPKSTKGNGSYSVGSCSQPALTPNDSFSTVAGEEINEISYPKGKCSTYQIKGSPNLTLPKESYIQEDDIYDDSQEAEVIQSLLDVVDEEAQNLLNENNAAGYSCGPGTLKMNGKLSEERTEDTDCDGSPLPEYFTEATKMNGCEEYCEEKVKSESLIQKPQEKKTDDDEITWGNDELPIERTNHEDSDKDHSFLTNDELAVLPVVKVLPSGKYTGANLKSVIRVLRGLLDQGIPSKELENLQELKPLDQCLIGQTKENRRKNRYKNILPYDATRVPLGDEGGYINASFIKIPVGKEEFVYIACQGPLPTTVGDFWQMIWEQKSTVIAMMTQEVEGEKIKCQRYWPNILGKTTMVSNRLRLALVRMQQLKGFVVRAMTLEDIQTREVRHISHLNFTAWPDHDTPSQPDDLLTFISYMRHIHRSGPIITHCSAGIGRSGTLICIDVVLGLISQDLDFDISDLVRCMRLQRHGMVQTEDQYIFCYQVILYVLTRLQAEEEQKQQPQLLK

Assay [2] has as its target human Raf-1 Proto-Oncogene, serine/threonine Kinase (RAF1), RAF1 (gene 5894) (UniProt P04049). In words: NVS_ENZ_hRAF1: NovaScreen (NVS) Enzymatic Assay for human Raf-1 Proto-Oncogene, serine/threonine Kinase (RAF1) (AID 2283216). The protocol: NVS_ENZ_hRAF1 is a biochemical, single-readout assay that uses extracted gene-proteins in a cell-free assay. Measurements were taken 1 hour after chemical dosing in a 384-well plate.NVS_ENZ_hRAF1 is one of one assay component(s) measured or calculated from the NVS_ENZ_hRAF1 assay. It is designed to make measurements of enzyme activity, a form of enzyme reporter, as detected with fluorescence intensity signals by Fluorescence and electrophoretic mobility shift technology.Data from the assay component NVS_ENZ_hRAF1 was analyzed into 1 assay endpoint. This assay endpoint, NVS_ENZ_hRAF1, was analyzed in the positive analysis fitting direction relative to DMSO as the negative control and baseline of activity. Using a type of enzyme reporter, loss-of-signal activity can be used to understand changes in the enzymatic activity as they relate to the gene RAF1. Furthermore, this assay endpoint can be referred to as a primary readout, because this assay has produced multiple assay endpoints where this one serves a enzymatic activity function. To generalize the intended target to other relatable targets, this assay endpoint is annotated to the kinase intended target family, where the subfamily is serine/threonine kinase. […]

The target of assay [3] is human Sirtuin 2 (SIRT2), SIRT2 (gene 22933) (UniProt Q8IXJ6). Briefly: NVS_ENZ_hSIRT2: NovaScreen (NVS) Enzymatic Assay for human Sirtuin 2 (SIRT2) (AID 2283217). Summed up:
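Cell-free recombinant human SIRT2, fluorescent substrate with product separated by electrophoretic mobility shift, 1 hr. Screened in duplicate at 25 uM; hits rerun singly in concentration-response up to 50 uM, relative to DMSO.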

Assay [4] has as its target human Sirtuin 3 (SIRT3), SIRT3 (gene 23410) (UniProt Q9NTG7). Briefly: NVS_ENZ_hSIRT3: NovaScreen (NVS) Enzymatic Assay for human Sirtuin 3 (SIRT3) (AID 2283222). In short, it runs like this: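 Cell-free enzyme assay with recombinant protein and fluorescent substrate, product separated by electrophoretic mobility shift; read 1 hour after dosing. Screened in duplicate at 25 uM, then singleton concentration-response up to 50 uM; loss of signal versus DMSO.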

Inconclusive results are not listed. The source made the active and inactive calls. The calls were made as follows: active = hit-call score of the fitted dose curve at least 0.9, where 1 is the maximum; inconclusive = response in the unintended direction; inactive = score below 0.9.

Chain of human Raf-1 Proto-Oncogene, serine/threonine Kinase (RAF1), RAF1 (gene 5894) (P04049 whole entry, looked up): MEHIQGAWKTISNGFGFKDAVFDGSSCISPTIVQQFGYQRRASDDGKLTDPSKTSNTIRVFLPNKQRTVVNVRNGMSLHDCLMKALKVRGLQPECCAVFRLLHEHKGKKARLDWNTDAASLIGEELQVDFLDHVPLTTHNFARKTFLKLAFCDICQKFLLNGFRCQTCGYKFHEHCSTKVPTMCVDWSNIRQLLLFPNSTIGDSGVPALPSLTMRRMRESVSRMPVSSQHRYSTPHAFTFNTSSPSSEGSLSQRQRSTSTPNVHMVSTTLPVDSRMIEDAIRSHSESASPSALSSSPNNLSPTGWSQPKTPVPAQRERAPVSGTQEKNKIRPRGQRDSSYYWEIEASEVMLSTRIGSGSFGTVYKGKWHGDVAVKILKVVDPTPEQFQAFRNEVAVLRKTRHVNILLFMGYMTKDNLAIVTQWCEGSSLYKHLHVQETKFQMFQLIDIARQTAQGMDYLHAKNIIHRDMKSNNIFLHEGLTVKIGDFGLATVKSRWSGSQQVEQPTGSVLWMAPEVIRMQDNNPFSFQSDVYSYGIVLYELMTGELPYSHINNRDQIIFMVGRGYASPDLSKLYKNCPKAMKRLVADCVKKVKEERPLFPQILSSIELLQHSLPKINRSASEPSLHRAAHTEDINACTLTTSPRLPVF
Chain of human Sirtuin 2 (SIRT2), SIRT2 (gene 22933) (Q8IXJ6 whole entry, looked up): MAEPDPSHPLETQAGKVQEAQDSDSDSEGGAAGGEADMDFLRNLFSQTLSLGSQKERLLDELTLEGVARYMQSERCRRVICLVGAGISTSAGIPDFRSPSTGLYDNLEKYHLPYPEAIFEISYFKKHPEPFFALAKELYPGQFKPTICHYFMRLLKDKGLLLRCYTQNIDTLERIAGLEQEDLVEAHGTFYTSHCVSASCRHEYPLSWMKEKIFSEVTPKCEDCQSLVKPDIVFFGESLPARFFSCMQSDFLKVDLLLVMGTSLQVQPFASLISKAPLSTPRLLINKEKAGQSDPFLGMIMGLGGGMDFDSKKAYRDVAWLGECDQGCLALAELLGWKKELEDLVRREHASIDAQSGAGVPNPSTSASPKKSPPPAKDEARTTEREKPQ
Chain of human Sirtuin 3 (SIRT3), SIRT3 (gene 23410) (Q9NTG7 whole entry, looked up): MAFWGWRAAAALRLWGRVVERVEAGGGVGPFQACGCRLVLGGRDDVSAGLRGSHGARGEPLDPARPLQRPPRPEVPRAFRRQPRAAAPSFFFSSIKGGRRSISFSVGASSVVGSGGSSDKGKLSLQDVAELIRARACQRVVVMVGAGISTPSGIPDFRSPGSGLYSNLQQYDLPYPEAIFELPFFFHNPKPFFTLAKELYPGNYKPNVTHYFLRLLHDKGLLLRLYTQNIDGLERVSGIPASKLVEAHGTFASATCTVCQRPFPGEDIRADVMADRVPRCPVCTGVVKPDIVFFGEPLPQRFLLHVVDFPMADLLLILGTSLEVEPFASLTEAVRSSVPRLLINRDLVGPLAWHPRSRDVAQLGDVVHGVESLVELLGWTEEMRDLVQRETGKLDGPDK

On to `CC(C)(C)OOC(C)(C)C`, for which the call in assay [1] and in assay [2] was inactive.
Turning to `c1ccc(OP(Oc2ccccc2)Oc2ccccc2)cc1`, the result in assay [1] was inactive.
Regarding `CSC(C)(C)C=NO`, the result in assay [3] and in assay [4] was inactive.
